Values joined by “and” are separate entries in the source; they are usually repeats but may differ in a detail not shown here. Equal entries are not always repeated. The whole screen tested about 5,500 compounds, of which about 2,000 (36%) were called active. Roughly 18% stayed inconclusive and do not appear here. No stated cut-off is given here; in the data, active means normalized growth mostly below about 0.91 (no sharp cut-off); inconclusive means no clear call, values can overlap the other calls; inactive means mostly above about 0.92. Some of the results follow.
Assay: chemical genetic growth profiling, strain panel (AID 1159580);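 further: tested at 20 µM; growth read once vehicle control cultures reached saturation at 30 °C; 1 = growth at the plate median or of vehicle wells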
Details: S. cerevisiae deletion strains, growth OD

Measured: normalized growth

NCCc1ccc(O)cc1
inactive: locus YAL021C, strain ccr4, stronger effect = lower value 0.995 | locus YAL026C, strain drs2, stronger effect = lower value 0.963 | locus YAL030W, strain snc1, stronger effect = lower value 0.989 | locus YAL040C, strain CLN3, stronger effect = lower value 0.988 | locus YBL061C, strain skt5, stronger effect = lower value 0.975 | locus YBR009C, strain hhf1, stronger effect = lower value 0.985 | locus YBR021W, strain FUR4, stronger effect = lower value 0.97 | locus YBR023C, strain chs3, stronger effect = lower value 0.98 | locus YBR171W, strain sec66, stronger effect = lower value 0.957 | locus YBR229C, strain ROT2, stronger effect = lower value 0.999 | locus YBR231C, strain swc5, stronger effect = lower value 0.961 | locus YBR279W, strain paf1, stronger effect = lower value 0.983 | locus YCL011C, strain gbp2, stronger effect = lower value 0.997 | locus YCL016C, strain dcc1, stronger effect = lower value 1.01 | locus YCL029C, strain bik1, stronger effect = lower value 1.01 | locus YCL061C, strain MRC1 (second series), stronger effect = lower value 1.01 | locus YCL069W, strain vba3, stronger effect = lower value 0.99 | locus YCR088W, strain abp1, stronger effect = lower value 0.972 | locus YDL005C, strain med2, stronger effect = lower value 0.972 | locus YDL035C, strain GPR1, stronger effect = lower value 1.01 | locus YDL040C, strain nat1, stronger effect = lower value 0.984 | locus YDL074C, strain BRE1, stronger effect = lower value 0.99 | locus YDL101C, strain DUN1, stronger effect = lower value 1 | locus YDL185W, strain tfp1, stronger effect = lower value 1 | locus YDL192W, strain arf1, stronger effect = lower value 1 | locus YDR001C, strain nth1, stronger effect = lower value 0.975 | locus YDR069C, strain doa4, stronger effect = lower value 0.945 | locus YDR101C, strain arx1, stronger effect = lower value 0.991 | locus YDR137W, strain rgp1, stronger effect = lower value 0.981 | locus YDR150W, strain NUM1, stronger effect = lower value 1.01 | locus YDR159W, strain sac3, stronger effect = lower value 0.905 | locus YDR162C, strain NBP2, stronger effect = lower value 1.01 | locus YDR195W, strain ref2 0.928 | locus YDR297W, strain sur2, stronger effect = lower value 0.978 | locus YDR318W, strain mcm21, stronger effect = lower value 0.997 | locus YDR334W, strain swr1, stronger effect = lower value 0.967 | locus YDR335W, strain msn5, stronger effect = lower value 0.983 | locus YDR363W, strain ESC2, stronger effect = lower value 1.01 | locus YDR388W, stronger effect = lower value 1 | locus YDR392W, strain spt3, stronger effect = lower value 0.935 | locus YDR502C, strain sam2, stronger effect = lower value 0.989 | locus YEL003W, strain gim4, stronger effect = lower value 0.969 | locus YEL037C, strain rad23, stronger effect = lower value 0.977 | locus YEL061C, strain CIN8 (second series), stronger effect = lower value 0.975 | locus YEL061C, strain CIN8, stronger effect = lower value 1 | locus YER002W, strain NOP16, stronger effect = lower value 0.994 | locus YER015W, strain faa2, stronger effect = lower value 0.994 | locus YER016W, strain bim1, stronger effect = lower value 0.985 | locus YER110C, stronger effect = lower value 0.993 | locus YER111C, strain swi4, stronger effect = lower value 0.981 | locus YER155C, strain BEM2 (second series), stronger effect = lower value 0.951 | locus YER155C, strain BEM2, stronger effect = lower value 1.01 | locus YER167W, strain BCK2, stronger effect = lower value 1 | locus YFR010W, strain ubp6, stronger effect = lower value 0.957 | locus YGL078C, strain dbp3, stronger effect = lower value 0.994 | locus YGL086W, strain mad1, stronger effect = lower value 0.966 | locus YGL167C, strain pmr1, stronger effect = lower value 0.972 | locus YGL173C, strain kem1, stronger effect = lower value 0.964 | locus YGL227W, strain vid30, stronger effect = lower value 0.978 | locus YGL240W, strain doc1, stronger effect = lower value 0.96 | locus YGL248W, strain PDE1, stronger effect = lower value 1.01 | locus YGL253W, strain hxk2, stronger effect = lower value 0.972 | locus YGR078C, strain PAC10, stronger effect = lower value 1.01 | locus YGR135W, strain pre9, stronger effect = lower value 0.997 | locus YGR229C, strain SMI1, stronger effect = lower value 1.01 | locus YGR252W, strain gcn5, stronger effect = lower value 1.01 | locus YHR013C, strain ard1, stronger effect = lower value 0.97 | locus YHR027C, strain rpn1, stronger effect = lower value 0.99 | locus YHR030C, strain SLT2, stronger effect = lower value 1 and 0.976 | locus YHR079C, strain IRE1 (second series), stronger effect = lower value 0.994 | locus YHR079C, strain IRE1, stronger effect = lower value 0.976 | locus YHR094C, strain hxt1, stronger effect = lower value 1.01 | locus YHR129C, strain ARP1, stronger effect = lower value 1.01 | locus YHR142W, strain chs7, stronger effect = lower value 0.982 | locus YHR200W, strain rpn10, stronger effect = lower value 1.03 | locus YIL066C, strain RNR3, stronger effect = lower value 1.01 | locus YIL073C, strain SPO22, stronger effect = lower value 0.985 | locus YIL125W, strain kgd1, stronger effect = lower value 0.985 | locus YIR030C, strain dcg1, stronger effect = lower value 0.996 | locus YJL092W, strain hpr5, stronger effect = lower value 0.973 | locus YJL095W, strain BCK1 (second series), stronger effect = lower value 0.978 | locus YJL095W, strain BCK1, stronger effect = lower value 1.01 and 0.995 | locus YJL115W, strain asf1, stronger effect = lower value 0.963 | locus YJL129C, strain trk1, stronger effect = lower value 0.967 | locus YJL134W, strain LCB3, stronger effect = lower value 1.01 | locus YJL154C, strain vps35, stronger effect = lower value 0.975 | locus YJL164C, strain tpk1, stronger effect = lower value 0.998 | locus YJL166W, strain qcr8, stronger effect = lower value 0.986 | locus YJL168C, strain set2, stronger effect = lower value 1 | locus YJL187C, strain SWE1 (second series), stronger effect = lower value 1.01 | locus YJL187C, strain SWE1, stronger effect = lower value 0.984 | locus YJR043C, strain POL32, stronger effect = lower value 1.02 | locus YJR066W, strain TOR1, stronger effect = lower value 0.932

— PubChem BioAssay AID1159580 (chemical genetic matrix, 2015)
